Bioassay records from PubChem BioAssay.
Sampled rows, rich in hits. Any-hit rate of the full collection: about 2%.
VLA-4 inh = inhibition in a human VLA-4 binding assay; inhibition, % (about 7 µM as worked out from the volumes in the protocol); actives 0.2% (n = 330,000); VLA-4 expressing cells, ligand binding flow cytometry; in the data active = inhibition above about 50%
Target sequence (P13612 whole entry, looked up): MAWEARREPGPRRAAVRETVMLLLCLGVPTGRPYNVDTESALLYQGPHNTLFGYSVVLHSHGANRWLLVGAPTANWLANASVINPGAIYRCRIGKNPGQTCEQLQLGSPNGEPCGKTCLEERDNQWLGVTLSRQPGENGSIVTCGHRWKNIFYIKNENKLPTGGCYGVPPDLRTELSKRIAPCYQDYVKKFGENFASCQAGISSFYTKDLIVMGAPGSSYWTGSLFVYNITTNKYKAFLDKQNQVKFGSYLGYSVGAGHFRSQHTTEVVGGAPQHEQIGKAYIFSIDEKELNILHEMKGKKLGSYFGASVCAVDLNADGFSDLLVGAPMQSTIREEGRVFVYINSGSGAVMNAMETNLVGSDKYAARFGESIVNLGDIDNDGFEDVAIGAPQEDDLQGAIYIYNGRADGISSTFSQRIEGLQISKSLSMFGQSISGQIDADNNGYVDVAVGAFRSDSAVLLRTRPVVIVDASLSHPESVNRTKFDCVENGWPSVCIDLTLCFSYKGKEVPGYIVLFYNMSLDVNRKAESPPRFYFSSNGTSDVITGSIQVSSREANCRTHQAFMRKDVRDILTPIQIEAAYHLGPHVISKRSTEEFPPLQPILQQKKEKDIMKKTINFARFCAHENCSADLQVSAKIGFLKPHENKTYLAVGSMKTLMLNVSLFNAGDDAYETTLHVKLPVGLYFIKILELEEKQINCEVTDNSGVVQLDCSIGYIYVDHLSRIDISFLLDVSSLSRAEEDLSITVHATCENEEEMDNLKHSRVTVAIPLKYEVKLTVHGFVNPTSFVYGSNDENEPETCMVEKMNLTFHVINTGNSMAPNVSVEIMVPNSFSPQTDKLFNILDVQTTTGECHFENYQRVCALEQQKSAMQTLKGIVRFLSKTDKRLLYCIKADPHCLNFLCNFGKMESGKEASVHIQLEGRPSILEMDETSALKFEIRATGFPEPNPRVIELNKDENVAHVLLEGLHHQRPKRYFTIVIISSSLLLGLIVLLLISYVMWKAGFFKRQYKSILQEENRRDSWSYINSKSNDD
PG9 Ab binder = binds the HIV-1 gp120 antibody PG9 | TR-FRET gp120-PG9 antibody binding | actives 0.43% (n = 360,000) | AID 624416 | inhibition, % at 6.7 µM; in the data active = inhibition above about 8.5%
Granule exo inh = blocks lytic granule exocytosis; TALL-104 LAMP-1 surface exposure, flow cytometry; cells stimulated with thapsigargin and PMA; inhibition, % at 10 µM; actives 0.66% (n = 360,000); AID 651702;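 active = inhibition above about 55%, limit read from the data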
ABCB6 inh MLPCN = inhibitors of human ABC transporter ABCB6; Q9NP58; K562-ABCB6 porphyrin accumulation, flow cytometry, 1 h; active compounds read low; fluorescence ratio to DMSO, % at 10 µM; actives 0.19% (n = 360,000); AID 602162;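 active = fluorescence ratio to DMSO below 75%, the collection mean minus 3 SD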;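 note: signal is porphyrin accumulated inside mitochondria; 100% equals median channel fluorescence of DMSO control wells; lower ratio means ABCB6 inhibition with less porphyrin fluorescence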
Rev-erbA mod = modulates human Rev-erb alpha binding to DNA; P20393; Rev-erbα–FITC-DNA binding, fluorescence polarization, 90 min; activity, % at 10 µM; actives 0.79% (n = 370,000); AID 1259318;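 active = activity above about 14%, limit read from the data; passing the limit was not always enough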;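 note: 0% = DMSO wells with 35 nM protein and 100% = DMSO wells with 750 nM protein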
NR1D1 mod conf = Rev-erb alpha (human) modulation, hit confirmation | shares compounds with Rev-erbA mod | Rev-erb alpha FITC-DNA binding, fluorescence polarization, 90 min | activation, % at 25 µM | actives 61% (n = 3,000) | AID 1259319;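 active = activation at or above a set limit, or at least 3 SD above the negative control mean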;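 note: 0% = 35 nM protein with DMSO and 100% = 750 nM protein high control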
RORg counter = affects RORgamma DNA binding in a Rev-erb alpha counter-screen; shares compounds with Rev-erbA mod; purified RORgamma protein-FITC-DNA binding, fluorescence polarization; IC50, µM; actives 8% (n = 910);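 active = Compounds whose fitted half-maximal concentration for disrupting protein-DNA binding is below 10 micromolar; the record names Rev-erb in its text, so the target is in doubt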
Numbers without * were called inactive; i = inactive; . = no result given.

SMILES | VLA-4 inh | PG9 Ab binder | Granule exo inh | ABCB6 inh MLPCN | Rev-erbA mod | NR1D1 mod conf | others
COC(=O)c1c(C(=O)c2ccc(Br)cc2)n(C)c2ccccc12 | 14 | 4 | -1 | 94 | 18* | 21*
CSc1ccc(C=NNC(=O)c2cc(-c3ccc(Cl)cc3)n[nH]2)cc1 | . | . | . | . | -4 | .
CCOC(=O)c1ccc(NC(=O)C2CC(O)CN2S(=O)(=O)c2ccc(C)cc2)cc1 (configuration not stated) | -12 | 1 | 0 | 103 | 21* | 1
N#Cc1cccc(NC(=O)OC2CCC23CCC(c2ccccc2)CC3)c1 (configuration not stated) | . | . | . | . | 5 | .
COCCCNC(=O)C[C@H]1C[C@@]2(C(=O)OC)C(=C[C@H](COCc3ccccc3)O[C@@H]2C)N(Cc2ccco2)C1=O | . | . | . | . | 9 | .
COc1cccc(C(=O)N=c2sc3c(C)ccc(OC)c3n2C)c1 | -31 | -1 | 13 | 96 | 24* | 5
CC(=O)c1c(C)[nH]c(C(=O)COC(=O)c2c(C)noc2C)c1C | 9 | -3 | 14 | 97 | 7 | .
Cc1cc(NC(=O)c2cccs2)cc(-c2nc3ncccc3o2)c1O | -15 | 1 | -2 | 98 | 71* | 67* | RORg counter=>40
CCN(CC)c1ccc2cc(C(C)=O)c(=O)oc2c1 | -10 | -5 | -3 | 98 | 36* | 9
COc1ccc2cc(/C=N/NC(=O)c3c(Cl)cnn3C)c(Cl)nc2c1 | -14 | -4 | -1 | 93 | 24* | 11
COC(=O)C1CCCN(C(=O)C2CCN(S(=O)(=O)c3ccc([N+](=O)[O-])cc3)CC2)C1 (configuration not stated) | . | . | . | . | 2 | .
CCOc1ccc(-n2c(SCC(=O)Nc3ccc(Br)cc3)nc3n[nH]c(C)c3c2=N)cc1 | -1 | 5 | -4 | 90 | 14 | .
CN1CCN(c2nc(-c3ccccc3)c3cc(Cl)ccc3n2)CC1 | 11 | 3 | 2 | 109 | -2 | .
COc1ccc(Cn2c(=O)[nH]c3cc(C(=O)NCCCOC(C)C)ccc3c2=O)cc1 | 21 | 0 | -1 | 101 | 9 | .
CSc1cc(CS(=O)(=O)c2ccccc2)nc(-c2ccccc2)n1 | -5 | -1 | -1 | 99 | 20* | 28*
Cn1c(SCC(=O)NCCc2ccccc2)ncc(C(=O)Nc2ccccc2)c1=O | 19 | 5 | 2 | 99 | 30* | 20*
CC(=O)Nc1ccc2c(COC(=O)CC3Sc4ccccc4NC3=O)cc(=O)oc2c1 (configuration not stated) | 3 | -3 | -2 | 100 | 53* | 26*
CCCCCCCCN1C(=O)[C@@H](CC(=O)NCCCOCCCC)C[C@@]2(C(=O)OC)C1=C[C@H](C1CCCC1)O[C@@H]2C | . | -1 | . | . | 5 | .
N#Cc1ccc(-c2ccc(F)cc2)nc1SCC(=O)Nc1sc2c(c1C#N)CCC2 | -5 | 0 | 2 | 101 | 32* | 21*
CCOC(=O)c1c(NC(=O)CSc2nc3ccccc3c(=O)n2-c2ccc(F)cc2)sc(C(C)=O)c1C | -2 | 0 | 2 | 102 | 114* | 30*
Cc1cc(OC(C)C(=O)NCc2ccccn2)c2c(C)c(Cc3ccccc3)c(=O)oc2c1 (configuration not stated) | -10 | 0 | -1 | 106 | 86* | 142* | RORg counter=>40
CN(CC(O)COc1ccc(OCC(O)CN(C)C2CCCCC2)cc1)C1CCCCC1 (configuration not stated) | 10 | -1 | -2 | 104 | 0 | .
CCOC(=O)C1=CN(CC)CCC1=O | . | -3 | -4 | 97 | 25* | -2
Cc1ccc(NC(=O)Cn2c(O)c(N=NC(N)=O)c3ccccc32)cc1 | 4 | -4 | 1 | 94 | 5 | .
O=C(CSc1nc(-c2ccccc2F)nc2nc[nH]c12)Nc1c(Cl)cc(Cl)cc1Cl | 11 | 0 | . | . | 38* | 11
SMILES | VLA-4 inh | PG9 Ab binder | Granule exo inh | ABCB6 inh MLPCN | Rev-erbA mod | NR1D1 mod conf | others
Cc1csc(NC(=O)c2cc3c(C)nn(Cc4ccccc4Cl)c3s2)n1 | -9 | 2 | -2 | 88 | 22* | 17*
N#Cc1ccccc1NCCCN1CCC(C(O)(c2ccccc2)c2ccccc2)CC1 | . | . | . | . | 6 | .
CC1=C(C(=O)N(C)C)CC(CC(=O)NCCCCc2ccccc2)C(=O)N1CCC1=CCCCC1 (configuration not stated) | . | 1 | -1 | 101 | 4 | .
COc1ccc(-n2c3c(cc(C(=O)NCC(=O)c4ccccc4)c2=O)C(=O)CC(C)(C)C3)cc1 | 12 | 0 | -8 | 104 | 19* | 8
COc1ccc(-c2nnn3c2nc(NCc2ccccc2)c2ccccc23)cc1 | 2 | -2 | 1 | 104 | 23* | 17*
CCCCCCCCN1C(=O)[C@@H](CC(=O)N2CCSCC2)C[C@@]2(C(=O)OC)C1=C[C@H](C1CCCC1)O[C@@H]2C | . | -1 | . | . | 1 | .
COc1ccc(C(C)(C)C)cc1NC(=O)C1=CC=CN2CCS(=O)(=O)N=C12 | 4 | 1 | -6 | 97 | 24* | 30* | RORg counter=i
O=C(CSc1nnc(COc2ccc(Cl)cc2)n1Cc1ccco1)Nc1ccc(OCc2ccccc2)cc1 | . | . | . | . | -5 | .
CCOc1ccccc1NC(=O)CSC1=C(C#N)C(c2ccco2)C(C(=O)Nc2nc3ccccc3s2)=C(C)N1 (configuration not stated) | 9 | 1 | -3 | 95 | 66* | 54* | RORg counter=>40
Cc1cc(Br)cn2c(Cc3ccccc3C(F)(F)F)c(-c3ccccc3)nc12 | . | 1 | -5 | 126 | 22* | 11*
CCOc1ccc(CCNC(=O)COC(=O)c2ccc(S(C)(=O)=O)cc2)cc1OCC | -4 | -2 | 10 | 104 | 17* | 3
Cc1n[nH]c(=O)c2c(NC(=O)CSc3ncccn3)oc(C)c12 | -2 | 0 | 7 | 97 | 2 | .
O=S(=O)(c1ccc2nc(N3CCN(c4ccc(F)cc4)CC3)ccc2c1)N1CCCCC1 | 4 | -1 | -1 | 95 | 37* | 27*
COc1ccc(-c2n(CC(=O)OC3CC(C)CCC3C(C)C)c3ccccc3[n+]2C)cc1 (configuration not stated) | . | -1 | 37 | 95 | 0 | .
CCOC(=O)C1Nc2ccccc2C2c3ccccc3CC12 (configuration not stated) | 1 | 0 | -4 | 96 | 0 | .
Cc1cccc(-n2ncc3c(NCCCO)ncnc32)c1 | -6 | 1 | -1 | 106 | 6 | .
O=C(CNC(=O)c1cc2c(n(-c3ccccc3)c1=O)CCCC2=O)c1ccccc1 | -37 | 0 | 6 | 97 | 5 | .
COc1ccc(OC)c(-c2csc(NC(=O)Cc3cc(OC)c(OC)c(OC)c3)n2)c1 | -14 | 1 | 44 | 97 | 7 | .
CCCC[C@@H](CCCc1ccc(F)cc1)CCC(=O)N(c1ccccc1)c1ccccc1 | . | . | . | . | 2 | .
O=C1CSC(c2ccccc2)N1Nc1nc(N2CCOCC2)nc(N2CCOCC2)n1 (configuration not stated) | -32 | -2 | 4 | 98 | 22* | 5
Cn1cc(SCC(=O)NCC2CCCO2)c2ccccc21 (configuration not stated) | -4 | -2 | 0 | 103 | 30* | 1
